Among the data in PubChem BioAssay are outcome and inhibition values, retold here.

For some assays here: Potency and affinity values are given separately. Calls of active or inactive are those of the source.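 Rule for the calls, unless noted: active = calcium signal cut by more than 3 SD below the full-agonist control yet still positive, in both repeats and the earlier primary screen; inactive = the rest.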

The test system of test [1] is TRPC4 beta (transient receptor potential cation channel C4), mouse. Description: activators of mouse TRPC4 channel, confirmation, cell-based, Fluo4 calcium, HEK293 TRPC4beta/mu-opioid, duplicates, 10 µM (AID 2426;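 active = fluorescence ratio normalized to control raised more than 50% in primary screen plus both repeat runs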). The note with it: Fluo4 calcium fluorescence, at 10 µM; hits give high values.
The test system of test [2] is transient receptor potential cation channel C4 beta (TRPC4), mouse. Description: activators of mouse TRPC4 channel, confirmation, cell-based, second round, Fluo4, HEK293 TRPC4beta/mu-opioid, 1 µM (AID 2461;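 active = primary screen active and over 50% activation in each of two duplicate runs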). The note with it: Fluo4 calcium fluorescence, at 1 µM; hits give high values.
The subject of test [3] is TRPC4 (transient receptor potential cation channel C4 beta), mouse. Description: positive allosteric modulators of mouse TRPC4, confirmation, cell-based, second round, Fluo-4, HEK293 TRPC4beta/mu-opioid, 1 µM (AID 2554;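 active = primary screen hit whose fluorescence ratio, in both repeats, exceeds the weak agonist control mean by 3 SD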). Conditions: DAMGO EC20, Fluo-4 calcium flux, at 1 µM; hits give high values. (In general: A change in cytosolic calcium serves as a functional read-out for many receptors and channels.)

Test [4] deals with TRPC4 beta (transient receptor potential cation channel C4), mouse. Description: positive allosteric modulators of mouse TRPC4, confirmation, cell-based, Fluo-4, HEK293 TRPC4beta/mu-opioid (AID 2555;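 active = primary screen hit whose calcium fluorescence ratio, in both repeats, exceeds the weak agonist control mean by 3 SD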). Conditions: DAMGO EC20, Fluo-4 calcium flux, at 10 µM; hits give high values.
Test [5] addresses Short transient receptor potential channel 4 (Mus musculus) (UniProt Q9QUQ5). As to the kind of experiment: inhibitors of mouse TRPC4 channel, confirmation, cell-based, Fluo4, HEK293 TRPC4beta/mu-opioid (AID 2636). Conditions: DAMGO, Fluo4 calcium flux, at 10 µM; hits give high values.
The target is the same in test [6]. Description: inhibitors of mouse TRPC4 channel, confirmation, cell-based, second round, Fluo4, HEK293 TRPC4beta/mu-opioid, 1 µM (AID 2637;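 active = calcium signal ratio cut to more than 3 SD under the fully stimulated control mean yet still positive, in both repeats and the primary screen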;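 for inhibition: percent of integrated ratio relative to wells lacking test compound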). The note with it: Fluo4 calcium flux, DAMGO, at 1 µM; hits give high values.
Test [7] has the same target. Description: mouse TRPC4 channel activators, dose response, cell-based, HEK293 TRPC4/mu-opioid, Fluo-4 calcium (AID 434937;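 active = primary screen activator hit with a dose response curve and TRPC4 channel activation at any tested dose; inactive = no activation, no dose response, or not a primary hit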).
For test [8] the target is unchanged. Description: TRPC4 positive allosteric modulators, dose response, cell-based, HEK293 TRPC4/mu-opioid, Fluo-4 calcium, EC20 DAMGO (AID 434941;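 active = earlier screen potentiator hit that boosts the TRPC4 ion channel at some dose, with a dose response; inactive = no potentiation, no dose response, or not a prior hit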;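 note: calcium entry triggered by an EC20 dose of DAMGO at the co-expressed mu-opioid receptor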).
The target in test [9] is Short transient receptor potential channel 6 (Mus musculus) (UniProt Q61143). As to the kind of experiment: inhibition of mouse TRPC6 channel, confirmation, selectivity assay for TRPC4 inhibitor project, cell-based, HEK293, membrane potential dye, duplicate (AID 434948;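 active = active in primary screen and both duplicates, each dropping signal beyond three positive-control SD with fluorescence still positive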). Conditions: HEK293 TRPC6, membrane potential dye fluorescence, at 10 µM, stimulated with maximal-effect acetylcholine; hits give high values.

For test [10] the target is unchanged. As to the kind of experiment: activation of mouse TRPC6 channel, confirmation, selectivity assay for TRPC4 activator project, cell-based, HEK293, membrane potential dye, duplicate (AID 434950;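 active = membrane potential signal rise above negative control mean plus 3 SD in both duplicates, also active in the earlier TRPC4 screen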). Conditions: HEK293 TRPC6, membrane potential fluorescence, at 10 µM; hits give high values.
For test [11] the target is unchanged. Description: TRPC6 potentiation by TRPC4 potentiator hits, confirmation, selectivity assay for TRPC4 potentiator project, HEK293 cells, membrane potential dye, duplicate (AID 434952;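 active = compound raising the membrane signal above positive-control mean plus 3 SD in both repeats, and a primary screen hit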). The note with it: HEK293 TRPC6, membrane potential dye fluorescence, at 10 µM, maximal acetylcholine added after compound; hits give high values.
The target in test [12] is Short transient receptor potential channel 4 (Mus musculus) (UniProt Q9QUQ5). Description: calcium flux activators in TRPC4/5HT1a cells, counter-screen for TRPC4 activator project, cell-based, second counter screen, HEK293 TRPC4/5HT1a, Fluo-4 (AID 434977;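 active = calcium signal rise above buffer-control mean plus 5 SD in both duplicates, and also a hit in the primary screen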). The note with it: Fluo-4 calcium flux, at 10 µM; hits give high values.
Test [13] in a line: calcium flux inhibitors in TRPC4/5HT1a cells, confirmation, counter-screen for TRPC4 inhibitor project, cell-based, second counter screen, HEK293 TRPC4/5HT1a, Fluo-4 (AID 434978;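 active = primary screen active whose calcium signal fell more than 3 SD beyond the full-serotonin control mean in both duplicate plates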;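 for outcome: serotonin given first at submaximal then at maximal dose after compound preincubation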). Conditions: Fluo-4 calcium flux, at 10 µM, serotonin added to trigger calcium flux; hits give high values.
For test [14], the system named is TRPC4 (mouse), co-expressed with 5HT1a in HEK293. Description: calcium flux potentiators in TRPC4/5HT1a cells, confirmation, counter-screen for TRPC4 potentiator project, cell-based, second counter screen, HEK293 TRPC4/5HT1a, Fluo-4 (AID 434979;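 active = signal rise over 3 SD above mean of control wells given weak agonist, in both repeats and first screen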). Conditions: Fluo-4 calcium flux, at 10 µM, serotonin added at its EC20 dose; hits give high values.
Test [15] is described as follows: calcium flux activation in mu-opioid HEK293 cells, confirmation, counter-screen for TRPC4 activator project, cell-based, HEK293 mu-opioid receptor line (AID 449723;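 active = hit in primary screen, with calcium signal over 5 SD above buffer well mean in both duplicates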;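 note: counter screen cells carry the mu-opioid receptor alone and lack TRPC4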). The note with it: Fluo-4 calcium fluorescence, at 10 µM; hits give high values.
Test [16] in a line: calcium flux enhancement in mu-opioid HEK293 cells, confirmation, counter-screen for TRPC4 allosteric potentiator project, cell-based, HEK293 mu-opioid receptor line (AID 449724;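 active = calcium signal rise more than 3 SD above the low-dose agonist control mean, in both duplicate plates and the primary screen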;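 note: HEK293 cells carrying mu-opioid receptor only with no TRPC4 channel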). Conditions: Fluo-4 calcium flux, at 10 µM, compound added before EC20 DAMGO stimulus; hits give high values.

Short transient receptor potential channel 6 (Mus musculus), sequence (Q61143 whole entry, looked up): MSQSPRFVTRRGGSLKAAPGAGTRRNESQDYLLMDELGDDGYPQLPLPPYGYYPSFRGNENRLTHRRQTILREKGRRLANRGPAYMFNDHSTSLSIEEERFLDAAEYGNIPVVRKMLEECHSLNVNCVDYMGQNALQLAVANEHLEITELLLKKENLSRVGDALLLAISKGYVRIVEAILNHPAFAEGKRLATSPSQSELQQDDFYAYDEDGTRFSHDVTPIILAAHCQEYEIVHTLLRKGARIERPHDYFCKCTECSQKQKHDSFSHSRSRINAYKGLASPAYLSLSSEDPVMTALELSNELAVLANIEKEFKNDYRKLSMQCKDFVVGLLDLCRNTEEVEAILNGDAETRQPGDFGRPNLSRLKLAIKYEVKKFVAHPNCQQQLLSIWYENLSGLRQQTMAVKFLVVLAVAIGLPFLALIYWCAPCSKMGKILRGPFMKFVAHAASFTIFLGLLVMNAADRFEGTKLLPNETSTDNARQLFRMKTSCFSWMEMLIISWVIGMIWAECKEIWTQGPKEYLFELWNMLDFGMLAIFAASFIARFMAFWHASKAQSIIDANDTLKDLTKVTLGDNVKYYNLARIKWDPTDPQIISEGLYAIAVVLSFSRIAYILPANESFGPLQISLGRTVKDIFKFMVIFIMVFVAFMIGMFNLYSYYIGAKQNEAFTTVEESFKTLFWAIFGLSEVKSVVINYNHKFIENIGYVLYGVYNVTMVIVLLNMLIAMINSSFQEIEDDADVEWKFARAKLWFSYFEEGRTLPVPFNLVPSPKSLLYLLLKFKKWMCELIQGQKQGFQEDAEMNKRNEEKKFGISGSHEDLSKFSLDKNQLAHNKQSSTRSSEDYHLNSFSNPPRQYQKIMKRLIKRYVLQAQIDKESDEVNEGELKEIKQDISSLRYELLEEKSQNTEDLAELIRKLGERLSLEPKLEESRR
Short transient receptor potential channel 4 (Mus musculus), sequence (Q9QUQ5 whole entry, looked up): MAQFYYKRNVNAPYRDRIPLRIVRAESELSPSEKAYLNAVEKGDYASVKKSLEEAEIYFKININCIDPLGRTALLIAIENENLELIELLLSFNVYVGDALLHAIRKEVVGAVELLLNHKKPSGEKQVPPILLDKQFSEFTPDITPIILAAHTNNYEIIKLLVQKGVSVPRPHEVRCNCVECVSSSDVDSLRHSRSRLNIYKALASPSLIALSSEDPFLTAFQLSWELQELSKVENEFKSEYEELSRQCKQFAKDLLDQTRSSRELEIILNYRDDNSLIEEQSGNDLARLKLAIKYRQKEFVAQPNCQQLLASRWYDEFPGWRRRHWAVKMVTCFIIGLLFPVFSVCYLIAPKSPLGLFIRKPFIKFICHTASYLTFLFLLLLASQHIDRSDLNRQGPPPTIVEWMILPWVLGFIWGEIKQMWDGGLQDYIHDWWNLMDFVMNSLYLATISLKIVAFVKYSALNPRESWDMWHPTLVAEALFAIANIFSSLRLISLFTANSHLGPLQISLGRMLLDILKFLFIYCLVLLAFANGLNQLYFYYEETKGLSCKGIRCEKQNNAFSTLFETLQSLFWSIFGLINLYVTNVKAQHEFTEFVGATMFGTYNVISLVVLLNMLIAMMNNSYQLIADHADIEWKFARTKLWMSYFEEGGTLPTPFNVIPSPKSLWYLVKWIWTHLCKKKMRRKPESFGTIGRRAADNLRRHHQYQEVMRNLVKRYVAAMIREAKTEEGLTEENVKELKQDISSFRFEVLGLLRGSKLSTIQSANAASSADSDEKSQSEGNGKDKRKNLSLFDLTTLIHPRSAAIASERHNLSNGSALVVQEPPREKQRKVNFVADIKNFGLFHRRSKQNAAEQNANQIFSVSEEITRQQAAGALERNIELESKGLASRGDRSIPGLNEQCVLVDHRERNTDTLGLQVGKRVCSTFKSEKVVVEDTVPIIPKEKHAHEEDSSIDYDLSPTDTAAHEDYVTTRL

As for `CCOC(=O)c1cc(C#N)c(N2CCCCC2)nc1-c1ccccc1`, the result in [1], in test [2], in test [3], in test [4], in [6] and in test [7] was inactive. For the same molecule, the outcome in test [8], in test [9], in [10], in [11], in [12] and in test [13] was inactive. The outcome in [14], in test [15] and in test [16] was inactive. For the same molecule, in [5], the inhibition is 93% (active).

With `CCC1(C(=O)c2ccccc2)C(c2ccc([N+](=O)[O-])cc2)C1(C(=O)OC)C(=O)OC` (centres undefined), the result in test [1], in test [2], in test [3], in [4], in [6] and in test [7] was inactive. The result in test [8], in test [9], in [10], in [11], in test [12] and in test [13] was inactive. Also, the outcome in test [14], in [15] and in test [16] was inactive. For the same molecule, the inhibition in [5] is 71% (active).

`CN(C(=O)CSc1nc(-c2ccc(C(C)(C)C)cc2)c(C#N)c(=O)[nH]1)C1CCCCC1`: the outcome in [1], in [2], in test [3], in test [4], in test [6] and in test [7] was inactive. In addition, the outcome in test [8], in [9], in test [10], in [11], in test [12] and in test [14] was inactive. The result in [15] and in test [16] was inactive. Moreover, the results for the inhibition in test [5] and in [13] were 97% (active) and 4.92% (active), respectively.

For the molecule `COCCn1c(SCc2ccccc2F)nc2ccccc2c1=O`, the result in test [1], in test [2], in test [3], in [4], in test [6] and in test [7] was inactive. In addition, the outcome in [8], in test [9], in test [10], in test [11], in test [12] and in test [14] was inactive. The outcome in [15] and in test [16] was inactive. For the same molecule, the inhibition in test [5] was 88% (active); in test [13] it was 20.8% (active).

`CCCc1nc2ccccc2n1Cc1ccccc1OC`: the result in test [1], in [2], in test [3], in [4], in [6] and in [7] was inactive. Also, the result in test [8], in test [9], in test [10], in test [11], in [12] and in [14] was inactive. In addition, the result in [15] and in test [16] was inactive. Besides, the results for the inhibition in test [5] and in [13] were 88% (active) and 32.4% (active), respectively.

For `COCCn1c(SCc2ccc(F)cc2)nc2ccccc2c1=O`, the result in test [1], in test [2], in [3], in test [4], in test [6] and in test [7] was inactive. For the same molecule, the outcome in test [8], in test [9], in [10], in [11], in [12] and in [14] was inactive. The outcome in [15] and in test [16] was inactive. The inhibition in [5] is 96% (active); in test [13] it was 21.6% (active).

On to `Cc1ccc(C)c(S(=O)(=O)/N=C2\C=C(NS(=O)(=O)c3ccccc3)C(=O)c3ccccc32)c1`, for which the outcome in [1], in test [2], in test [3], in test [4], in test [6] and in test [7] was inactive. The result in test [8], in [10], in test [11], in test [12], in test [13] and in test [14] was inactive. In addition, the result in test [15] and in [16] was inactive. Also, the inhibition in [5] was 92% (active); in [9] it was 33% (active).

For the molecule `Cc1cccc(N(Cc2ccccc2)C(=O)CSC(C)C(=O)Nc2cc(C)on2)c1` (centres undefined), the result in test [1], in test [2], in test [3], in test [4], in test [6] and in [7] was inactive. For the same molecule, the result in test [8], in test [9], in [10], in [11], in test [12] and in test [14] was inactive. For the same molecule, the result in [15] and in [16] was inactive. Also, the inhibition in [5] is 91% (active); in test [13], 31.4% (active).

Turning to `COc1ccc([N+](=O)[O-])cc1NCc1ccco1`, the outcome in test [1], in test [2], in test [3], in test [4], in test [6] and in [7] was inactive. Also, the result in test [8], in test [9], in test [10], in test [11], in [12] and in test [13] was inactive. The result in test [14], in [15] and in test [16] was inactive. For the same molecule, the inhibition in test [5] was 69% (active).

Turning to `CCOc1ccc2ccccc2c1CNCCc1ccc(S(N)(=O)=O)cc1`, the outcome in test [1], in test [2], in test [3], in test [4], in test [6] and in test [7] was inactive. Besides, the outcome in [8], in [9], in test [10], in test [11], in test [12] and in test [14] was inactive. Further, the result in test [15] and in [16] was inactive. For the same molecule, the values for the inhibition in test [5] and in test [13] were 92% (active) and 35.5% (active), respectively.

On to `CCN(CC)C(=O)C1CCCN(Cc2cccc(Oc3ccccc3)c2)C1` (centres undefined), for which the outcome in test [1], in test [2], in test [3], in test [4], in [7] and in test [8] was inactive. Besides, the molecule was called inactive in [9], in test [10], in test [11], in test [12], in test [14] and in [15]. The result in test [16] was inactive. Further, the inhibition in [5] is 93% (active); in [6] it was 53% (active); in test [13], 25.7% (active).

As to `Brc1cc2c(cc1COc1ccc(-c3nn[nH]n3)cc1)OCO2`, the outcome in test [1], in test [2], in [3], in [4], in test [6] and in [7] was inactive. Moreover, the outcome in [8], in test [9], in test [10], in test [11], in [12] and in test [14] was inactive. The outcome in test [15] and in test [16] was inactive. Moreover, the inhibition was 89% (active) in test [5] and 35.1% (active) in [13].

For the molecule `COc1ccc(C(=O)Nc2nc(-c3cccs3)cs2)cc1`, the outcome in test [1], in test [2], in [3], in test [4], in [6] and in [7] was inactive. Further, the result in test [8], in test [9], in test [10], in test [11], in test [12] and in test [14] was inactive. The result in [15] and in test [16] was inactive. Besides, the values for the inhibition in test [5] and in test [13] were 85% (active) and 36.4% (active), respectively.

In the case of `Cc1c(C(=O)NCC(c2ccco2)N(C)C)oc2c(Cl)cccc12` (centres undefined), the outcome in [1], in [2], in [3], in test [4], in [7] and in test [8] was inactive. In addition, the outcome in [9], in test [10], in [11], in test [12], in [13] and in test [14] was inactive. Further, the result in [15] and in test [16] was inactive. For the same molecule, the inhibition in test [5] was 94% (active); in test [6] it was 70% (active).

For orientation: inhibition means how much of the control response was suppressed.
